Assay outcomes: PubChem BioAssay, The Scripps Research Institute Molecular Screening Center
The list is not random: actives were taken first. Their share in the collection is about 3.3%.
TLR9-MyD88 block: blocks human TLR9 binding to MyD88 | Q9NR96+Q99836 | CHO BLA complementation TLR9-MyD88, CCF4 FRET ratio | inhibition, % at 4.98 µM | 340,000 tested, 0.21% active | AID 504734;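 active = inhibition above the mean over all tested compounds plus 3 SD, cut at about 21% in these data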
ABHD5-PLIN5 inh: blocks binding of human ABHD5 to perilipin-5; Split G. princeps luciferase complementation, luminescence, 4 h; inhibition, % at 4 µM; 360,000 tested, 0.78% active; AID 602281;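 active = inhibition above the mean inhibition across every tested compound plus 3 SD, cut at about 22% in these data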
NOD2-RIPK2 inh: blocks binding of human NOD2 to RIPK2; O43353; CHO BLA complementation NOD2-RIPK2, CCF4 ratio; inhibition, % at 4.98 µM; 360,000 tested, 0.38% active; AID 624267; in the data active = inhibition above about 21%
TLR4 MyD88 comp: inhibitors of human TLR4-MyD88 binding; O00206+Q99836; HeLa CL3-4 TLR4/MyD88 BLA complementation, FRET ratio; inhibition, % at 8.4 µM; 200,000 tested, 0.18% active; in the data active = inhibition above about 25%
Target sequence (O00206 whole entry, looked up): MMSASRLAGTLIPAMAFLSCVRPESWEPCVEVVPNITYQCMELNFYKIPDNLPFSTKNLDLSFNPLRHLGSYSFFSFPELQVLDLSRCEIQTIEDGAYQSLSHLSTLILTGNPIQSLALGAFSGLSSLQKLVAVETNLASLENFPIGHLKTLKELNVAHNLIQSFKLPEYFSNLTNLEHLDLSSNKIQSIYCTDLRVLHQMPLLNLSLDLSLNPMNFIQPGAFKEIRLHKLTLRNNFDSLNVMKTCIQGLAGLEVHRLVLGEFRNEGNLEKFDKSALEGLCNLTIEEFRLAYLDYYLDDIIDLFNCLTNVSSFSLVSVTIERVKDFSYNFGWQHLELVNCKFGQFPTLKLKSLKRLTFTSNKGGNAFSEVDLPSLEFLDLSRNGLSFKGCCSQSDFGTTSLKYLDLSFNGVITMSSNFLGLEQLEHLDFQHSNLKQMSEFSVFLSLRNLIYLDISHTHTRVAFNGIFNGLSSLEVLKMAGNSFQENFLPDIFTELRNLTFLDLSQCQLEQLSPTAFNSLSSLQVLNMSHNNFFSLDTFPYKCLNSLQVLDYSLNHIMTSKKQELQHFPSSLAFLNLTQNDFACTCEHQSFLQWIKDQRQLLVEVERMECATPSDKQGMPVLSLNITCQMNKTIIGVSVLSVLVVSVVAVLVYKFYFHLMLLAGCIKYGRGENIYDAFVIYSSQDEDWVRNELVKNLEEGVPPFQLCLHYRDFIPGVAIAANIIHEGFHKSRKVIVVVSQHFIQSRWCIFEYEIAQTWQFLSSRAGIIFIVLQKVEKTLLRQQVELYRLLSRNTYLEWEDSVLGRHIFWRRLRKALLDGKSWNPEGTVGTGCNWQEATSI
Target sequence (Q99836 whole entry, looked up): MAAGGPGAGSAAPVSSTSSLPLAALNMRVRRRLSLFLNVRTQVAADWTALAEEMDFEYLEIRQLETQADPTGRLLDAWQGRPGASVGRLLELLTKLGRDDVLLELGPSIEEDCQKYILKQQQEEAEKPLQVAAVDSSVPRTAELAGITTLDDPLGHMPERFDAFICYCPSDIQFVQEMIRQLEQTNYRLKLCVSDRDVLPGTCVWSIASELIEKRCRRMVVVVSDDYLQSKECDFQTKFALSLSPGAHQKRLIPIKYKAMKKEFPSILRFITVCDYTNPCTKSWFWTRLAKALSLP
rCAG RNA binder: binds r(CAG) RNA repeats; r(CAG) RNA repeat, TO-PRO-1 dye displacement fluorescence; inhibition, % at 3 µM; 370,000 tested, 1.3% active; AID 651821;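 active = inhibition above the plate cutoff, the mean of all test compounds on that plate plus 3 SD, cut at about 35% in these data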;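 note: higher means more dye released from RNA so lower well fluorescence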
PRMT1 FP inh: PRMT1 (human) inhibition, primary screen | Q99873 | recombinant PRMT1, activity-based probe fluorescence polarization | inhibition, % at 2.79 µM | 370,000 tested, 1.3% active | AID 652257;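 active = inhibition above about 21% made by adding two undisclosed values, limit read from the data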
ABHD5 PLIN5 conf: ABHD5-PLIN5 interaction inhibition, confirmed. shares compounds with ABHD5-PLIN5 inh. biochemical ABHD5-PLIN5 interaction, luminescence. inhibition, % at 4 µM. 2,200 tested, 67% active. AID 651612; in the data active = inhibition above about 23%
HNF4 counter: counter-screen for ABHD5-PLIN5 inhibitors: HNF4 split-luciferase. shares compounds with ABHD5-PLIN5 inh. HNF4 dimerization, luminescence, biochemical. inhibition, % at 4 µM. 2,200 tested, 77% active;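 active = mean inhibition across replicate wells exceeding the computed hit threshold, cut at about 13% in these data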;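 note: light from luciferase halves that rejoin when HNF4 fusion proteins dimerize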
Large screens that a line does not name were inactive (follow-up assays come after a bar, where shown).

COC(=O)[C@@]1(Sc2ccccc2)CC(=O)N[C@@H]1c1ccccc1	none (no result: TLR9-MyD88 block, TLR4 MyD88 comp)
CC1CN(C2=CC(=O)CCC2)CC(C)O1 (configuration not stated)	ABHD5-PLIN5 inh 31 | ABHD5 PLIN5 conf inactive | HNF4 counter 13
CC(C)C1Oc2ccccc2N(CC(=O)N(Cc2ccccn2)CC2CCCO2)C1=O (configuration not stated)	none
COC(=O)[C@]12C[C@H](CC(=O)NCCc3ccccc3OC)C(=O)N(Cc3ccco3)C1=C[C@H](C1CCCC1)O[C@@H]2C	none (no result: TLR9-MyD88 block, ABHD5-PLIN5 inh, NOD2-RIPK2 inh, TLR4 MyD88 comp)
COc1cccc(C(=O)/C=C/c2ccc(OCC#N)c(OC)c2)c1	ABHD5-PLIN5 inh 55.1 | ABHD5 PLIN5 conf 86.2 | HNF4 counter 77.2
CCOC(=O)N1CCc2c(sc(NC(=O)CN3CCOCC3)c2C(=O)Nc2ccccc2)C1	ABHD5-PLIN5 inh 23 | ABHD5 PLIN5 conf inactive | HNF4 counter inactive
CC1=NN(c2ccccc2)C(=O)C1=Cc1ccccc1	none (no result: TLR4 MyD88 comp)
CN(C)/N=C/C=C1\CCC/C(=C/c2cccs2)C1=O	ABHD5-PLIN5 inh 30 (no result: TLR4 MyD88 comp) | ABHD5 PLIN5 conf 25 | HNF4 counter 29
CC(C)(C)OC(=O)NCc1cc(F)ccc1/C=C/S(=O)(=O)NCc1ccccc1	none (no result: TLR9-MyD88 block, ABHD5-PLIN5 inh, NOD2-RIPK2 inh, TLR4 MyD88 comp)
COc1cc(/C=C/C(=O)c2ccc(O)cc2)ccc1OCC#N	none
N#CC1=C(N)Oc2cc(N)ccc2C1c1ccc(Cl)cc1 (configuration not stated)	none (no result: TLR4 MyD88 comp)
COc1cc(/C=C/C(=O)c2cccc([N+](=O)[O-])c2)cc(OC)c1OC	ABHD5-PLIN5 inh 30 | ABHD5 PLIN5 conf 95 | HNF4 counter 92
COc1cc(C)cc(C(=O)C=Cc2ccccc2)c1O	ABHD5-PLIN5 inh 64 (no result: TLR4 MyD88 comp) | ABHD5 PLIN5 conf 95 | HNF4 counter 75
CC(O)CNc1cc(N)c([N+](=O)[O-])cc1[N+](=O)[O-] (configuration not stated)	ABHD5-PLIN5 inh 23.6 | ABHD5 PLIN5 conf inactive | HNF4 counter inactive
CCOc1ccc(S(=O)(=O)NCc2ccco2)c2ccccc12	ABHD5-PLIN5 inh 26 | ABHD5 PLIN5 conf inactive | HNF4 counter inactive
Cc1noc(NC(=O)c2ccccc2Cl)c1C#N	none
COc1ccccc1/C=C/C(=O)c1cc(Br)ccc1OC(=O)c1ccco1	ABHD5-PLIN5 inh 65.8 | ABHD5 PLIN5 conf 94.2 | HNF4 counter 73.6
COc1ccc(N2CCN(Cc3nc(-c4ccccc4)no3)CC2)cc1	none
Cc1ccc(C(=O)c2coc3c2C(=O)C(=O)c2ccccc2-3)cc1	ABHD5-PLIN5 inh 85 | ABHD5 PLIN5 conf 94 | HNF4 counter 65
COc1cc(/C=N/NC(=S)NCc2ccccc2)ccc1OCC#N	none
CCCc1nnc(NC(=O)c2nc(S(=O)(=O)Cc3cccc(C)c3)ncc2Cl)s1	ABHD5-PLIN5 inh 28, rCAG RNA binder 35 (no result: TLR4 MyD88 comp) | ABHD5 PLIN5 conf 74 | HNF4 counter 42
CCOc1cc(C=NNC(=O)N(c2ccccc2)c2ccccc2)ccc1O	none (no result: TLR9-MyD88 block, TLR4 MyD88 comp, rCAG RNA binder, PRMT1 FP inh)
O=C(O)c1ccc(S(=O)(=O)c2ccccc2C(=O)O)c([N+](=O)[O-])c1	none (no result: TLR4 MyD88 comp)
Cc1sc2nc(SCC(=O)Nc3c(C)n(C)n(-c4ccccc4)c3=O)n(C)c(=O)c2c1C	ABHD5-PLIN5 inh 24.2 | ABHD5 PLIN5 conf inactive | HNF4 counter inactive
COc1ccc(Cl)cc1NC(=S)N1CCN(c2ccccn2)CC1	none
COc1cccc(/C=C/C(=O)c2ccc(C)c([N+](=O)[O-])c2)c1	ABHD5-PLIN5 inh 55.5 | ABHD5 PLIN5 conf 102.1 | HNF4 counter 105.4
Cc1cc(/C=C2\SC(=Nc3ccccc3)NC2=O)c(C)n1-c1ccc(S(N)(=O)=O)cc1	ABHD5-PLIN5 inh 28 | ABHD5 PLIN5 conf inactive | HNF4 counter inactive
CCOc1c(N2CC(C)OC(C)C2)c(=O)c1=O (configuration not stated)	none (no result: TLR4 MyD88 comp)
Cc1oc2c(c1C(=O)c1ccc(Cl)cc1)C(=O)C(=O)c1ccccc1-2	ABHD5-PLIN5 inh 55 | ABHD5 PLIN5 conf 81 | HNF4 counter 35
COc1ccc(C(C[N+](=O)[O-])c2c(C)cc3ccccn23)c(OC)c1 (configuration not stated)	ABHD5-PLIN5 inh 29.5 (no result: TLR4 MyD88 comp) | ABHD5 PLIN5 conf 44.9 | HNF4 counter 28.9
Cc1cc(C)c2nc(-c3ccccn3)cc(C(=O)NCc3ccco3)c2c1	ABHD5-PLIN5 inh 45 | ABHD5 PLIN5 conf inactive | HNF4 counter 26
Cc1cc(C)n2nc(SCC(=O)NC3CCCCC3)nc2n1	none (no result: TLR4 MyD88 comp)
O=C(N/N=C/C=C/c1ccco1)C(O)c1ccccc1 (configuration not stated)	ABHD5-PLIN5 inh 34.9 | ABHD5 PLIN5 conf 47.2 | HNF4 counter 59.6
O=C(CSC1=NCCS1)Nc1ccc(F)cc1	none (no result: TLR9-MyD88 block)
Cc1ccc2nc3cc([N+](=O)[O-])cc([N+](=O)[O-])c3cc2c1	ABHD5-PLIN5 inh 39.1 | ABHD5 PLIN5 conf 88.5 | HNF4 counter 46.9
O=C(NC1(O)C(=O)c2ccccc2C1=O)c1ccc(C(F)(F)F)cc1	ABHD5-PLIN5 inh 28 (no result: TLR9-MyD88 block, TLR4 MyD88 comp) | ABHD5 PLIN5 conf 54 | HNF4 counter 64
O=C1NC(=O)C(=Cc2ccccc2[N+](=O)[O-])S1	none (no result: TLR4 MyD88 comp)
O=C(CCC1CCCN(C2C3CC4CC(C3)CC2C4)C1)NCc1ccc(F)c(F)c1 (configuration not stated)	none
COc1ccccc1NC(=O)CSc1nc2sc(C)c(C)c2c(=O)n1C	none (no result: TLR4 MyD88 comp)
Cc1ccccc1S(=O)Cc1ccc(C(=O)N2CCN(C3CCCCC3)CC2)o1 (configuration not stated)	none (no result: TLR4 MyD88 comp)
CC(Oc1ccccc1C(N)=O)C(=O)Nc1ccc(S(=O)(=O)N2CCCC2)cc1 (configuration not stated)	none (no result: TLR4 MyD88 comp)
CCOC(=O)c1cnc(Cc2ccccc2)[nH]c1=O	none (no result: TLR4 MyD88 comp)
O=C(NC(=S)Nc1ccc(S(=O)(=O)NC2CCCCC2)cc1)c1cccs1	none
Cc1ccc(CNC(=O)c2cccnc2Sc2cccc(Cl)c2)cc1	none (no result: TLR9-MyD88 block, TLR4 MyD88 comp)
CCn1cc(CN2CCCC(C(=O)Nc3cccc(-c4cc5ccccc5[nH]4)c3)C2)c(C)n1 (configuration not stated)	ABHD5-PLIN5 inh 31 (no result: TLR4 MyD88 comp) | ABHD5 PLIN5 conf inactive | HNF4 counter inactive
CCc1nc2ccc(C(=O)N(CC)CCN(C)C)cn2c1N(C)C(=O)c1cccc(OC)c1	none (no result: TLR9-MyD88 block, TLR4 MyD88 comp)
O=C(Cn1nc(CNc2ccc(Cl)cc2)[n+]2c1CCCCC2)c1ccc(Br)cc1	ABHD5-PLIN5 inh 29.9 | ABHD5 PLIN5 conf inactive | HNF4 counter inactive
O=C(NCc1cccnc1)c1ccc2sc([C@H]3C[C@H](O)[C@@H](CO)O3)nc2c1	none (no result: TLR9-MyD88 block, TLR4 MyD88 comp)
